Experimental data reported in PubChem BioAssay AID1159580 (chemical genetic matrix, 2015).
The whole screen tested about 5,500 compounds, of which about 2,000 (36%) were called active. Inconclusive results (about 18%) are left out. No stated cut-off is given here; in the data, active means normalized growth mostly below about 0.91 (no sharp cut-off); inconclusive means no clear call, values can overlap the other calls; inactive means mostly above about 0.92. This is one part of the list.

Assay: chemical genetic growth profiling, strain panel (AID 1159580);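 further: tested at 20 µM; growth read once vehicle control cultures reached saturation at 30 °C; 1 = growth at the plate median or of vehicle wells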
Conditions: S. cerevisiae deletion strains, growth OD

Measured: normalized growth

Cc1cc(=O)c2c(O)cc(O)c(C)c2o1
inactive: locus YJL168C, strain set2, stronger effect = lower value 0.976 | locus YJL187C, strain SWE1 (second series), stronger effect = lower value 0.97 | locus YJL187C, strain SWE1, stronger effect = lower value 0.935 | locus YJR043C, strain POL32, stronger effect = lower value 1.05 | locus YKL009W, strain mrt4, stronger effect = lower value 0.954 | locus YKL068W, stronger effect = lower value 0.985 | locus YKL085W, strain MDH1 (second series), stronger effect = lower value 0.984 | locus YKL085W, strain MDH1, stronger effect = lower value 0.984 | locus YKL160W, strain elf1, stronger effect = lower value 0.908 | locus YKL190W, strain CNB1, stronger effect = lower value 0.993 | locus YKR001C, strain vps1, stronger effect = lower value 0.949 | locus YKR026C, strain gcn3, stronger effect = lower value 0.96 | locus YKR091W, strain srl3, stronger effect = lower value 0.96 | locus YLL001W, strain dnm1, stronger effect = lower value 0.944 | locus YLL026W, stronger effect = lower value 0.962 | locus YLL041C, strain sdh2, stronger effect = lower value 0.971 | locus YLR027C, strain aat2, stronger effect = lower value 0.962 | locus YLR039C, strain RIC1, stronger effect = lower value 0.919 | locus YLR058C, strain SHM2, stronger effect = lower value 0.982 | locus YLR102C, strain apc9, stronger effect = lower value 0.982 | locus YLR221C, strain rsa3, stronger effect = lower value 0.977 | locus YLR258W, strain gsy2, stronger effect = lower value 0.965 | locus YLR268W, strain sec22, stronger effect = lower value 1 | locus YLR330W, strain CHS5, stronger effect = lower value 0.993 | locus YLR342W, strain FKS1, stronger effect = lower value 0.962 | locus YLR357W, strain rsc2, stronger effect = lower value 1 | locus YLR370C, strain arc18, stronger effect = lower value 0.971 | locus YLR371W, strain rom2, stronger effect = lower value 0.983 | locus YLR384C, strain iki3, stronger effect = lower value 0.942 | locus YLR418C, strain cdc73, stronger effect = lower value 0.925 | locus YML016C, strain PPZ1, stronger effect = lower value 0.982 | locus YML032C, strain rad52, stronger effect = lower value 0.987 | locus YML120C, strain ndi1, stronger effect = lower value 0.949 | locus YML124C, strain tub3, stronger effect = lower value 0.98 | locus YMR058W, strain fet3, stronger effect = lower value 0.928 | locus YMR078C, strain ctf18, stronger effect = lower value 0.989 | locus YMR125W, strain sto1, stronger effect = lower value 0.951 | locus YMR129W, stronger effect = lower value 0.958 | locus YMR205C, strain PFK2, stronger effect = lower value 0.896 | locus YMR223W, strain ubp8, stronger effect = lower value 0.97 | locus YMR231W, strain pep5, stronger effect = lower value 0.933 | locus YMR263W, strain SAP30, stronger effect = lower value 0.965 | locus YMR307W, strain GAS1, stronger effect = lower value 1.05 | locus YNL067W, strain RPL9B, stronger effect = lower value 0.978 | locus YNL071W, strain lat1, stronger effect = lower value 0.938 | locus YNL209W, strain ssb2, stronger effect = lower value 0.96 | locus YNL233W, strain BNI4, stronger effect = lower value 0.941 | locus YNL248C, strain rpa49, stronger effect = lower value 0.929 | locus YNL250W, strain rad50, stronger effect = lower value 0.976 | locus YNL271C, strain bni1, stronger effect = lower value 0.982 | locus YNL298W, strain CLA4, stronger effect = lower value 0.983 | locus YNL307C, strain MCK1, stronger effect = lower value 0.956 | locus YNL322C, strain KRE1 (second series), stronger effect = lower value 0.971 | locus YNL322C, strain KRE1, stronger effect = lower value 1.01 | locus YNR049C, strain mso1, stronger effect = lower value 0.969 | locus YNR052C, strain pop2, stronger effect = lower value 0.978 | locus YOL006C, strain TOP1, stronger effect = lower value 1.09 | locus YOL012C, strain htz1 0.94 | locus YOL147C, strain pex11, stronger effect = lower value 0.99 | locus YOR001W, strain rrp6, stronger effect = lower value 0.909 | locus YOR061W, strain CKA2, stronger effect = lower value 1.02 | locus YOR069W, strain VPS5, stronger effect = lower value 0.98 | locus YOR070C, strain gyp1, stronger effect = lower value 0.961 | locus YOR080W, strain dia2, stronger effect = lower value 0.972 | locus YOR083W, strain WHI5, stronger effect = lower value 0.919 | locus YOR106W, strain vam3, stronger effect = lower value 0.869 | locus YOR136W, strain idh2, stronger effect = lower value 0.981 | locus YOR144C, strain elg1, stronger effect = lower value 0.982 | locus YOR184W, strain ser1, stronger effect = lower value 1.04 | locus YOR265W, strain rbl2, stronger effect = lower value 0.964 | locus YOR290C, strain snf2, stronger effect = lower value 0.898 | locus YOR316C, strain cot1, stronger effect = lower value 0.969 | locus YPL078C, strain atp4, stronger effect = lower value 0.942 | locus YPL106C, strain sse1, stronger effect = lower value 0.942 | locus YPL240C, strain hsp82, stronger effect = lower value 0.959 | locus YPL241C, strain CIN2, stronger effect = lower value 0.998 | locus YPR119W, strain clb2, stronger effect = lower value 0.995 | locus YPR141C, strain kar3, stronger effect = lower value 0.987 | locus YPR163C, strain tif3, stronger effect = lower value 0.992 | locus YPR167C, strain met16, stronger effect = lower value 0.979 | strain wtn01, stronger effect = lower value 1.01
active: locus YLR262C, strain YPT6 (second series), stronger effect = lower value 0.507 | locus YLR320W, strain mms22, stronger effect = lower value 0.853 | locus YOR270C, strain vph1, stronger effect = lower value 0.729 | locus YPL051W, strain arl3, stronger effect = lower value 0.859
